Common to all, as to assay: DAPPL (digital affinity profiling via proximity ligation, sequencing); 10 mM Tris-HCl pH 7.5, 50 mM NaCl, 1 mM DTT, 4% glycerol, room temperature, 30 min; GST-TFs on glutathione beads, 16-mer random dsDNA library, 0.1% formaldehyde crosslink after washing; high values mean tight binding
Assay [1] addresses HSF1 (Homo sapiens, UniProt Q00613 1-529). Particulars: protein: recombinant; tags: N-terminal GST; chain copies: 3; dsDNA, one strand shown. A digest of the protocol:
(§1)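 Human transcription factors carrying a GST fusion were produced in yeast, bound to glutathione beads, tagged with DNA barcodes and pooled together with a tag-only sample. Each pool was held with 200 nmole of a random double-stranded 16-mer DNA library in Tris/NaCl/DTT/glycerol buffer for 30 min at room temperature, then washed, crosslinked in 0.1% formaldehyde, proximity-ligated with BsaI/T4 ligase (1 h, 37 °C), PCR-amplified and sequenced on an Illumina NextSeq500. Binding signal is the read frequency of each hexamer for a given factor divided by its frequency in the tag-only sample.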

In assay [2] the target is T1, GABPA (Homo sapiens, UniProt Q06546 1-454).
T1 sequence: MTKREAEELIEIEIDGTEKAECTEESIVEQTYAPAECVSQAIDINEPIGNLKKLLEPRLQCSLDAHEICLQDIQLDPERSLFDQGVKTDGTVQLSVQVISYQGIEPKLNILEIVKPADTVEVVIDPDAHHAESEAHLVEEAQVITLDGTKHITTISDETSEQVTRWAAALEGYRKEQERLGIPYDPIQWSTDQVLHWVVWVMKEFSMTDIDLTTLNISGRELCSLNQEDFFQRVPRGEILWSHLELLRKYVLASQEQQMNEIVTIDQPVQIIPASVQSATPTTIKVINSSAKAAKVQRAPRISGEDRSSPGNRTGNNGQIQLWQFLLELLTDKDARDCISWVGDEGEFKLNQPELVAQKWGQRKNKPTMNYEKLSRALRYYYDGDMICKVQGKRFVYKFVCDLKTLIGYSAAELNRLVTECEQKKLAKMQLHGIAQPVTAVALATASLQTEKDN
Particulars: protein: recombinant; tags: N-terminal GST; dsDNA, one strand shown. A digest of the protocol: as §1

In assay [3] the target is ELF1 (Homo sapiens, UniProt P32519 1-619). The note with it: protein: recombinant; tags: N-terminal GST; dsDNA, one strand shown. The method in brief: as §1
Assay [4] has as its target T2, EHF (Homo sapiens, UniProt Q9NZC4 1-300).
T2 sequence: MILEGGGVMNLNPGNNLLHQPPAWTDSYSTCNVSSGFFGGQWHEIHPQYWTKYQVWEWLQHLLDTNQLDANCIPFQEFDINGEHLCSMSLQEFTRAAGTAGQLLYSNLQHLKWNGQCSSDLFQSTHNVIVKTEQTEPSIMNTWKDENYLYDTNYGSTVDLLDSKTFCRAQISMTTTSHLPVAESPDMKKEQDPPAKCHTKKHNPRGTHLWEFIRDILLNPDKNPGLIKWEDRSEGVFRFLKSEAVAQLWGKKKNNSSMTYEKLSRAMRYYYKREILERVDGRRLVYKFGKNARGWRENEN
Particulars: protein: recombinant; tags: N-terminal GST; dsDNA, one strand shown. A digest of the protocol: as §1

In assay [5] the target is SPIB (Homo sapiens, UniProt Q01892 1-262). The note with it: protein: recombinant; tags: N-terminal GST; dsDNA, one strand shown. The method in brief: as §1
The target in assay [6] is T3, ELK3 (Homo sapiens, UniProt P41970 1-407).
T3 sequence: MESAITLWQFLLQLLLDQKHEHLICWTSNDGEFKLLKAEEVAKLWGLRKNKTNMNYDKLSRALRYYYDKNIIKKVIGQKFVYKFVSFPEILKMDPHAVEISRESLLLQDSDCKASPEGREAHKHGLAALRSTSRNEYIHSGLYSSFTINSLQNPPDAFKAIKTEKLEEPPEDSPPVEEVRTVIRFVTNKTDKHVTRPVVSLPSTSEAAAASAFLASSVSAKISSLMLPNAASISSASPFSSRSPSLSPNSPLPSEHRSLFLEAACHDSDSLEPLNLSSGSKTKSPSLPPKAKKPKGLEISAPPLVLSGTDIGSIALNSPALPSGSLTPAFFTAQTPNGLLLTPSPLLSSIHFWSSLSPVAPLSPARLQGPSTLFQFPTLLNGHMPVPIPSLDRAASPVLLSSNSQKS
Particulars: protein: recombinant; tags: N-terminal GST; dsDNA, one strand shown. The method in brief:
as §1

For assay [7], the target named is T4, SPIC (Homo sapiens, UniProt Q8N5J4 1-248).
T4 sequence: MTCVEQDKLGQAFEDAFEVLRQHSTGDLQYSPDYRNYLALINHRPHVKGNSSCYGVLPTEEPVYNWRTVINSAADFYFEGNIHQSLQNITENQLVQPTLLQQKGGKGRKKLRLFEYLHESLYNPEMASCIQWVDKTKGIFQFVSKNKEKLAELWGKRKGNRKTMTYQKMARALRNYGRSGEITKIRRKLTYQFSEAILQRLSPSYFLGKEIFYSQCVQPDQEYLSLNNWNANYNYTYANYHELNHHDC
The note with it: protein: recombinant; tags: N-terminal GST; dsDNA, one strand shown. The method in brief:
as §1

Assay [8] addresses ELF4 (Homo sapiens, UniProt Q99607 1-663). The note with it: protein: recombinant; tags: N-terminal GST; dsDNA, one strand shown. A digest of the protocol:
as §1

The target of assay [9] is T5, ETV2 (Homo sapiens, UniProt O00321 1-342).
T5 sequence: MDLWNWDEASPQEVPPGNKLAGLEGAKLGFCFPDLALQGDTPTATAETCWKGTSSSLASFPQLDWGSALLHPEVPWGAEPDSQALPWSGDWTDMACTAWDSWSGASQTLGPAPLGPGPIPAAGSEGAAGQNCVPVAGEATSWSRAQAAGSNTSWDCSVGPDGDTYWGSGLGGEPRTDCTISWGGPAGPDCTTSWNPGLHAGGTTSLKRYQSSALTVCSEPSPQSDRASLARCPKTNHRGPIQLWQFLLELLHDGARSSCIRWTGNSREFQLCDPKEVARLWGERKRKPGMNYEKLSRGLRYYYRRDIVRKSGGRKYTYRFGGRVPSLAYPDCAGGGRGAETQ
The note with it: protein: recombinant; tags: N-terminal GST; dsDNA, one strand shown. The method in brief:
as §1

The target in assay [10] is CRX (Homo sapiens, UniProt O43186 1-299). The note with it: protein: recombinant; tags: N-terminal GST; dsDNA, one strand shown. The method in brief:
as §1

The target in assay [11] is ETV1 (Homo sapiens, UniProt P50549 1-477). The note with it: protein: recombinant; tags: N-terminal GST; dsDNA, one strand shown. The method in brief:
as §1

The target in assay [12] is T6, ERF (Homo sapiens, UniProt P50548 1-548).
T6 sequence: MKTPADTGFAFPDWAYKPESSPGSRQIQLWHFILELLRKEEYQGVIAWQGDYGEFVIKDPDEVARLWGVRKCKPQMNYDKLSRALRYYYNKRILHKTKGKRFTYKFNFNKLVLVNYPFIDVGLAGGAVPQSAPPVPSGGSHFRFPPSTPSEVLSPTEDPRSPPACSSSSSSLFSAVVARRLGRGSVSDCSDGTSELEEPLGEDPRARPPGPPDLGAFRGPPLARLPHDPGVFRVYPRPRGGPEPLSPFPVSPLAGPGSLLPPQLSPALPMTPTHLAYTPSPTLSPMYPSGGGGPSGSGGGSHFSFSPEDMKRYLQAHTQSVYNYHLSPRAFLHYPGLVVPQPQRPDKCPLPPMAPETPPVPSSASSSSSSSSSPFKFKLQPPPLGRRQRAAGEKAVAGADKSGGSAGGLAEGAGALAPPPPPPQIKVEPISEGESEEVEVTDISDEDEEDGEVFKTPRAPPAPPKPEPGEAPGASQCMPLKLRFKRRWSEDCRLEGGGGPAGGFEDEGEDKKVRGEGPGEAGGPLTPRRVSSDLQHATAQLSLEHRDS
The note with it: protein: recombinant; tags: N-terminal GST; dsDNA, one strand shown. A digest of the protocol: as §1

Sequence of HSF1 (Q00613 whole entry, the tested form may be a part): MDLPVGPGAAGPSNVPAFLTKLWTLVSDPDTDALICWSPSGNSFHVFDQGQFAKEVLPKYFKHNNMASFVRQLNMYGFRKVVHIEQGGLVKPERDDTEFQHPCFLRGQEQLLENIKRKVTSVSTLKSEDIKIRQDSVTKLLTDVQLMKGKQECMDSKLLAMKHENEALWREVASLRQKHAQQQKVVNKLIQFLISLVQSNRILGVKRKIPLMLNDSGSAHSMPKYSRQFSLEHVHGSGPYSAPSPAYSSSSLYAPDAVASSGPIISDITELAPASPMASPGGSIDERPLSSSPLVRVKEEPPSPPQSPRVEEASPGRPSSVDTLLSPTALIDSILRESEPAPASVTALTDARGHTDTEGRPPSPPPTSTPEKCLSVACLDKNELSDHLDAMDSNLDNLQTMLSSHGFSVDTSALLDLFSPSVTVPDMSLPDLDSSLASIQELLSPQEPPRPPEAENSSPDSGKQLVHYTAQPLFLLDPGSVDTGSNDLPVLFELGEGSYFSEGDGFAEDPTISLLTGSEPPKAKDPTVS
Sequence of ELF4 (Q99607 whole entry): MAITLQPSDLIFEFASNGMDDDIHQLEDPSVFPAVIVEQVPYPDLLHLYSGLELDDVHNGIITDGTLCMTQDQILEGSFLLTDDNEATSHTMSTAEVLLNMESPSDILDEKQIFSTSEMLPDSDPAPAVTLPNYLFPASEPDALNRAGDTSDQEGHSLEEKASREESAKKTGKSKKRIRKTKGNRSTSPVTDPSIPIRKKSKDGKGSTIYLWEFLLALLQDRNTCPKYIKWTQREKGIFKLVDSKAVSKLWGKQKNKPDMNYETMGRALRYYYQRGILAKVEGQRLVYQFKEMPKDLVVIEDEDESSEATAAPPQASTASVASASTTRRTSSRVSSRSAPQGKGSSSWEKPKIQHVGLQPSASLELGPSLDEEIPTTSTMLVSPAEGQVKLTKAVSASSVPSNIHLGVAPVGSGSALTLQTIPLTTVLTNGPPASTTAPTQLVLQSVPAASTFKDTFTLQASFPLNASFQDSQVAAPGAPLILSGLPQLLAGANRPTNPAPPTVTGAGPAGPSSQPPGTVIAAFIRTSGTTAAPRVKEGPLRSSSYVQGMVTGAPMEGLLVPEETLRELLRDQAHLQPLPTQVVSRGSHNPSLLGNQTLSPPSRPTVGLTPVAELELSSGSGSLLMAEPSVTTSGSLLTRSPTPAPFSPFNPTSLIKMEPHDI
Sequence of SPIB (Q01892 whole entry): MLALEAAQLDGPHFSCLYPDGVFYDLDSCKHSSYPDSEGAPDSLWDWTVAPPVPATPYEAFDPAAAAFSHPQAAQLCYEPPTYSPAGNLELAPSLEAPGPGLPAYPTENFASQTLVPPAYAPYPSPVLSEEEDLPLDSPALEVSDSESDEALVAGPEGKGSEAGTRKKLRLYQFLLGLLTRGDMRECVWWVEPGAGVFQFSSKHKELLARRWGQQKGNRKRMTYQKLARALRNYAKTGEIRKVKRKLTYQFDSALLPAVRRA
Sequence of ELF1 (P32519 whole entry): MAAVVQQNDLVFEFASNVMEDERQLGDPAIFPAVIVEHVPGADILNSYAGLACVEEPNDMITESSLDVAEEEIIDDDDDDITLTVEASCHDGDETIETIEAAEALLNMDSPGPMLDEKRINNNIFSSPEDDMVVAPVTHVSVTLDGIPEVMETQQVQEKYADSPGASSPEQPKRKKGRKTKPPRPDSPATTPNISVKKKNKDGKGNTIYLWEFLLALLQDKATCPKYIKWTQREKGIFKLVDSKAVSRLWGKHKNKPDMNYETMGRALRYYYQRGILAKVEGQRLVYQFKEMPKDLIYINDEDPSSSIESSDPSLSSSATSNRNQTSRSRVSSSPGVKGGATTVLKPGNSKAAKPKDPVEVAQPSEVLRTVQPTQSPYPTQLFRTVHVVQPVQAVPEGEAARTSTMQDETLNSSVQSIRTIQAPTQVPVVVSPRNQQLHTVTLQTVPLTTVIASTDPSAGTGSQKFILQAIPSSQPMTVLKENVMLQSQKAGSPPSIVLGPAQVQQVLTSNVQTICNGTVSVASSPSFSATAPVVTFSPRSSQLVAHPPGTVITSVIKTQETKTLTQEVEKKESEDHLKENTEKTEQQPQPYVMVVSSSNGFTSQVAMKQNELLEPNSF
Sequence of ETV1 (P50549 whole entry): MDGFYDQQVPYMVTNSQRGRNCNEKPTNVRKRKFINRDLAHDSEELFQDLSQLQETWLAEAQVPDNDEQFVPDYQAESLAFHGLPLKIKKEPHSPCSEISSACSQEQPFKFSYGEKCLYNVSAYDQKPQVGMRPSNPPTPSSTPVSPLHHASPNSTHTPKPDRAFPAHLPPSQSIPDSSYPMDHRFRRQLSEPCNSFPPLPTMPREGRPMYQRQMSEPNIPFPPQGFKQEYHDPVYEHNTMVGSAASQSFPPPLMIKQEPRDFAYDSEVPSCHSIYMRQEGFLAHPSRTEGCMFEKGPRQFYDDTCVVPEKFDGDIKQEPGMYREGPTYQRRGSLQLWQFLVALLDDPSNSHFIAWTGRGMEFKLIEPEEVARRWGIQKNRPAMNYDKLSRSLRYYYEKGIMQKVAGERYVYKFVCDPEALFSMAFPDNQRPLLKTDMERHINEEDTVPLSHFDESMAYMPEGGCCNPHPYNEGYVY
Sequence of CRX (O43186 whole entry): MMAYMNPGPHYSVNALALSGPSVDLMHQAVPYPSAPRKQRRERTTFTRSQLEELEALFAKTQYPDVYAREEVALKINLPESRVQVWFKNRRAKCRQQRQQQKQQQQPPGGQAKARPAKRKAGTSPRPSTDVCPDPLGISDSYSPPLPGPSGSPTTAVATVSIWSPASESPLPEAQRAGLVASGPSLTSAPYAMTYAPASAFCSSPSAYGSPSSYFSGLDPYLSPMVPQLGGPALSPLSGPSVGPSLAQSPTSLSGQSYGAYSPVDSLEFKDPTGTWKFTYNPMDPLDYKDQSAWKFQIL

As for GAGAAT, the binding signal in assay [1] is 1.44 fold enrichment (6-mer frequency, TF over GST control).
On to TTAGCC, for which the binding signal in assay [2] is 1.01 fold enrichment (6-mer frequency, TF over GST control); in assay [3], 1.06 fold enrichment (6-mer frequency, TF over GST control); in assay [4], 1.03 fold enrichment (6-mer frequency, TF over GST control); in assay [5], 1 fold enrichment (6-mer frequency, TF over GST control); in [6] it was 1.02 fold enrichment (6-mer frequency, TF over GST control); in [1], 1.45 fold enrichment (6-mer frequency, TF over GST control). In addition, the binding signal is 1.04 fold enrichment (6-mer frequency, TF over GST control) in assay [7]; 1.01 fold enrichment (6-mer frequency, TF over GST control) in assay [8]; 1.06 fold enrichment (6-mer frequency, TF over GST control) in assay [9]; 2.22 fold enrichment (6-mer frequency, TF over GST control) in assay [10]; 1.02 fold enrichment (6-mer frequency, TF over GST control) in assay [11]; 1.07 fold enrichment (6-mer frequency, TF over GST control) in assay [12].
Consider TCGCGA, for which the binding signal in assay [1] was 1.59 fold enrichment (6-mer frequency, TF over GST control).
